From PubChem BioAssay (Tox21)
Several values for one entry are separate records, joined by “and”; a condition that tells them apart may be missing. Identical values can stand only once. Inconclusive results are not listed. Activity calls are given as the source filed them. Calls follow the shape of the full dose curve.

Columns and labels:
[1] = molecular target: Acetylcholinesterase (Homo sapiens) (UniProt P22303); assay: Acetylcholinesterase (AChE) small molecule antagonists: colormetric cell-based qHTS assay (AID 1347395); also: nearly all actives have a fitted effect of over 30% in size; also: potency is read from the fitted curve at half-maximal effect
Procedure, shortened: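 Quantitative HTS in attached SH-SY5Y cells: 30 min compound exposure, then 90 min with acetylthiocholine and DTNB at 37 C; colour from thiocholine reports AChE activity.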

[2] = molecular target: Acetylcholinesterase (Homo sapiens) (UniProt P22303); assay: Acetylcholinesterase (AChE) small molecule antagonists: enzyme-based qHTS assay (AID 1347397); settings: Potency: AChE enzyme activity inhibition; outcome: AChE enzyme activity inhibition; also: nearly all actives have a fitted effect of over 55% in size
Procedure, shortened: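 Colorimetric DTNB readout of acetylthiocholine hydrolysis, 10 min at room temperature, after 30 min room-temperature exposure of 50 mU/mL recombinant human enzyme to compound; DMSO vehicle control.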

[3] = molecular target: Acetylcholinesterase (Homo sapiens) (UniProt P22303); assay: Acetylcholinesterase (AChE) small molecule antagonists: fluorescence cell-based qHTS assay (AID 1347398); settings: Potency: AChE activity; outcome: AChE activity; also: nearly all actives have a fitted effect of over 50% in size; also: potency is read from the fitted curve at half-maximal effect
Procedure, shortened: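 Cellular AChE activity read as thiocholine from acetylthiocholine hydrolysis, detected by Thiolite Green fluorescence at 490/520 nm after 40 min at room temperature. Compounds were pre-incubated 30 min at 37 C on adherent SH-SY5Y cells.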

[4] = molecular target: Acetylcholinesterase (Homo sapiens) (UniProt P22303); assay: Acetylcholinesterase (AChE) small molecule antagonists: enzyme-based qHTS assay with human liver microsomes (AID 1347399); settings: Potency: qHTS inhibition; outcome: qHTS inhibition; also: nearly all actives have a fitted effect of over 60% in size
Procedure, shortened: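 Recombinant human AChE (50 mU/mL in the enzyme mix) and human liver microsomes (0.25 mg/mL final) were preincubated with compound and NADPH (0.25 mg/mL final) for 30 min at 37 C. Acetylthiocholine/DTNB was then added; thiocholine was read colorimetrically after 10 min at room temperature.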
% is scaled to controls: 0 for no effect and ±100 for the full control effect.

Chain of Acetylcholinesterase (Homo sapiens) (P22303 whole entry, looked up): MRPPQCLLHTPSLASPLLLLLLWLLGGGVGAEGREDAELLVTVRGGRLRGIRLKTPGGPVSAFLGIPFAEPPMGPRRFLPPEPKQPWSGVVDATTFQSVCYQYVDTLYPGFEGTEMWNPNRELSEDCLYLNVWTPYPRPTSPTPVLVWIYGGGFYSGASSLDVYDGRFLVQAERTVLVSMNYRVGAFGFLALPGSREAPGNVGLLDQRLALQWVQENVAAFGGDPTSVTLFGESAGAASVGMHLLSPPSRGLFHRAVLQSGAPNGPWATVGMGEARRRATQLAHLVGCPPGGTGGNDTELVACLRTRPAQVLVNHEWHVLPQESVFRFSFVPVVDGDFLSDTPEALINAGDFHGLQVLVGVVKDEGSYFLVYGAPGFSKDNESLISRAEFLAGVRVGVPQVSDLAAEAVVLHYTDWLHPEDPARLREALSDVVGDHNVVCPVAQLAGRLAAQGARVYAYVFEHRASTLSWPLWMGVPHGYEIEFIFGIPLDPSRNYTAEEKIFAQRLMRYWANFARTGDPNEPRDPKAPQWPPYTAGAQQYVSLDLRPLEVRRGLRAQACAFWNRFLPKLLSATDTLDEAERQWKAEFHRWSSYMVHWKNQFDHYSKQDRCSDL

CN1CCN(CC(=O)N2c3ccccc3C(=O)Nc3cccnc32)CC1
inactive: activity, negative = inhibition [1] 0.44% [at 10.5 µM] | activity change, negative = inhibition [2] 0.584% [at 10.5 µM] | activity change, negative = inhibition [3] 5.87% [at 10.5 µM] | activity change, negative = inhibition [4] -0.472% [at 10.5 µM]

CO[Si](C)(OC)c1ccccc1
inactive: Potency [1] | Potency [2] | Potency [3] | Potency [4]

COCc1nnc(-c2ccc[n+]([O-])c2)n1-c1c(Cl)c(Cl)cc2[nH]c(=O)c(=O)[nH]c12
inactive: Potency [1] | Potency [2] | Potency [3] | Potency [4]

CCN(CC)CC
inactive: Potency [1] | Potency [2] | Potency [3] | Potency [4]

CCn1c(=O)c2c(nc(/C=C/c3ccc(OC)c(OC)c3)n2C)n(CC)c1=O
inactive: Potency [1] | Potency [2] | Potency [3] | Potency [4]

CCCCCCCC/C=C\CCCCCCCC(=O)N(CCO)CCO
active: Potency [3] 19.9 µM
inactive: Potency [1] | Potency [2] | Potency [4]

Cc1c(Cl)cccc1Nc1ccccc1C(=O)O
inactive: Potency [1] | Potency [2] | Potency [3] | Potency [4]

CCC1=C(C)CN(C(=O)NCCc2ccc(S(=O)(=O)NC(=O)NC3CCC(C)CC3)cc2)C1=O (stereo not drawn)
inactive: Potency [1] | Potency [2] | Potency [3] | Potency [4]

COc1ccc2c(c1OC)C(=O)O[C@@H]2[C@H]1c2c(cc3c(c2OC)OCO3)CCN1C
inactive: Potency [1] | Potency [2] | Potency [3] | Potency [4]

C/C(=C\C(C)CC(C)CC(C)C)C1CC(=O)OC1=O (stereo not drawn)
inactive: Potency [1] | Potency [2] | Potency [3] | Potency [4]

O=CN1CCCCC1
inactive: Potency [1] | Potency [2] | Potency [3] | Potency [4]

CN(CC1(C)CCCO1)S(=O)(=O)c1ccc(Cl)c(S(N)(=O)=O)c1 (stereo not drawn)
inactive: Potency [1] | Potency [2] | Potency [3] | Potency [4]

Cc1cn[nH]c1
inactive: Potency [1] | Potency [2] | Potency [3] | Potency [4]

CC1(C)C(=O)C(C)(C)C1=O
inactive: Potency [1] | Potency [2] | Potency [3] | Potency [4]

CNC(C)=O
inactive: Potency [1] | Potency [2] | Potency [3] | Potency [4]

C[C@H](CCC(=O)O)[C@H]1CC[C@H]2[C@@H]3C(=O)C[C@@H]4CC(=O)CC[C@]4(C)[C@H]3CC(=O)[C@]12C
inactive: Potency [1] | Potency [2] | Potency [3] | Potency [4]

OC(CCN1CCCCC1)(c1ccccc1)C1CC2C=CC1C2 (stereo not drawn)
inactive: Potency [1] | Potency [2] | Potency [3] | Potency [4]

CC(C)=CCCC(C)CCOC(=O)C(C)C (stereo not drawn)
inactive: Potency [1] | Potency [2] | Potency [3] | Potency [4]

Cc1nnc(SCC2=C(C(=O)O)N3C(=O)[C@@H](NC(=O)Cn4cnnn4)[C@H]3SC2)s1
inactive: Potency [1] | Potency [2] | Potency [3] | Potency [4]

CCCCCCCCCCCCCc1ccccc1
inactive: Potency [1] | Potency [2] | Potency [3] | Potency [4]

NCCC(O)(P(=O)(O)O)P(=O)(O)O
inactive: Potency [1] | Potency [2] | Potency [3] | Potency [4]

OCCC(O)CO (stereo not drawn)
inactive: Potency [1] | Potency [2] | Potency [3] | Potency [4]

Cc1cccc2nccnc12
inactive: Potency [1] | Potency [2] | Potency [3] | Potency [4]

CCCCCCCCO[C@@H]1O[C@H](CO)[C@@H](O)[C@H](O)[C@H]1O
inactive: Potency [1] | Potency [2] | Potency [3] | Potency [4]

C=CC(C)(CCC=C(C)C)OC=O (stereo not drawn)
inactive: Potency [1] | Potency [2] | Potency [3] | Potency [4]

CC(C(=O)O)c1ccc(CC2CCCC2=O)cc1 (stereo not drawn)
inactive: Potency [1] | Potency [2] | Potency [3] | Potency [4]

CC1CCc2c(N3CCC(O)CC3)c(F)cc3c(=O)c(C(=O)O)cn1c23 (stereo not drawn)
inactive: Potency [1] | Potency [2] | Potency [3] | Potency [4]

CC(C)=CCC/C(C)=C/COC=O
inactive: Potency [1] | Potency [2] | Potency [3] | Potency [4]

C[C@H](O)C(=O)Nc1c(I)c(C(=O)NC(CO)CO)c(I)c(C(=O)NC(CO)CO)c1I
inactive: Potency [1] | Potency [2] | Potency [3] | Potency [4]

COP(=O)(O)OP(=O)(O)OC
inactive: Potency [1] | Potency [2] | Potency [3] | Potency [4]

CC(CO)CO
inactive: Potency [1] | Potency [2] | Potency [3] | Potency [4]

CCCCC(CC)CN (stereo not drawn)
inactive: Potency [1] | Potency [2] | Potency [3] | Potency [4]

CCCCc1ccc2cccc(S(=O)(=O)O)c2c1
inactive: Potency [1] | Potency [2] | Potency [3] | Potency [4]

C[C@H]1NCc2cc(-c3ccc4c(=O)c(C(=O)O)cn(C5CC5)c4c3OC(F)F)ccc21
inactive: outcome [1] | outcome [2] | outcome [3] | outcome [4]

CCCCOCCOC(=O)COc1ccc(Cl)cc1Cl
inactive: Potency [1] | Potency [2] | Potency [3] | Potency [4]

CC1CCC(=O)C1=O (stereo not drawn)
inactive: Potency [1] | Potency [2] | Potency [3] | Potency [4]

CCOC(=O)N1CCC(Nc2ccc(Cl)cc2N)CC1
inactive: Potency [1] | Potency [2] | Potency [3] | Potency [4]

CCCN(CCC)c1c([N+](=O)[O-])cc(C(F)(F)F)c(N)c1[N+](=O)[O-]
inactive: Potency [1] | Potency [2] | Potency [3] | Potency [4]

Nc1nc(-c2ccccc2)c(Br)c(=O)[nH]1
inactive: Potency [1] | Potency [2] | Potency [3] | Potency [4]

CCN(CC)CCCC(C)Nc1ccnc2cc(Cl)ccc12 (stereo not drawn)
active: Potency [1] 9.52 µM | Potency [3] 3.79 µM
inactive: activity change, negative = inhibition [2] -3.67% [at 10.5 µM] | activity change, negative = inhibition [4] -0.628% [at 10.5 µM] and -0.0844% [at 23.6 µM]

Clc1ccc2n[nH]nc2c1
inactive: Potency [1] | Potency [2] | Potency [3] | Potency [4]

Nc1ccc(NC(=O)c2ccc(N)cc2)cc1
inactive: Potency [1] | Potency [2] | Potency [3] | Potency [4]
